Potency data for 27 compounds are collected here from PubChem BioAssay (Tox21).

SMILES strings stand for the structures. Values joined by “and” are separate entries in the source; they are usually repeats but may differ in a detail not shown here. Equal entries are not always repeated. Records with an inconclusive call do not appear. Values without a mark were called inactive. Active and inactive are the calls of the source. Unless noted, calls follow the shape of the dose curve; as a rule, active = well fitted curve in the direction sought with a large enough effect in the repeat runs; inconclusive = weak or mixed curves; inactive = no such curve, though single readings can be large; an effect the other way counts as inactive or inconclusive.

The nature of assay [1]: qHTS assay to identify aromatase inhibitors - cell viability counter screen (AID 743084).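 Also: cells stimulated with testosterone during compound exposure; nearly all actives have a fitted effect of over 55% in size.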 Also: potency is read from the fitted curve at half-maximal effect. A general note: Quantitative high-throughput screening tests each substance at several concentrations.
Assay [2] deals with Aryl hydrocarbon receptor (Homo sapiens) (UniProt P35869). The experiment in a line: qHTS assay to identify small molecule that activate the aryl hydrocarbon receptor (AhR) signaling pathway (AID 743085).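 Also: HG2L7.5c1 human HepG2 liver cells with stably integrated DRE-driven firefly reporter; series mostly up to about 70 µM; nearly all actives have a fitted effect of over 15% in size.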 The gist of the method: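 Measured in HG2L7.5c1 cells: CellTiter-Fluor signal (30 min incubation, 37C) for viability, then luciferase luminescence (30 min, room temperature). Compound contact time was 24 h at 37C, following a 5 h pre-incubation.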
Sequence of Aryl hydrocarbon receptor (Homo sapiens) (P35869 whole entry, looked up): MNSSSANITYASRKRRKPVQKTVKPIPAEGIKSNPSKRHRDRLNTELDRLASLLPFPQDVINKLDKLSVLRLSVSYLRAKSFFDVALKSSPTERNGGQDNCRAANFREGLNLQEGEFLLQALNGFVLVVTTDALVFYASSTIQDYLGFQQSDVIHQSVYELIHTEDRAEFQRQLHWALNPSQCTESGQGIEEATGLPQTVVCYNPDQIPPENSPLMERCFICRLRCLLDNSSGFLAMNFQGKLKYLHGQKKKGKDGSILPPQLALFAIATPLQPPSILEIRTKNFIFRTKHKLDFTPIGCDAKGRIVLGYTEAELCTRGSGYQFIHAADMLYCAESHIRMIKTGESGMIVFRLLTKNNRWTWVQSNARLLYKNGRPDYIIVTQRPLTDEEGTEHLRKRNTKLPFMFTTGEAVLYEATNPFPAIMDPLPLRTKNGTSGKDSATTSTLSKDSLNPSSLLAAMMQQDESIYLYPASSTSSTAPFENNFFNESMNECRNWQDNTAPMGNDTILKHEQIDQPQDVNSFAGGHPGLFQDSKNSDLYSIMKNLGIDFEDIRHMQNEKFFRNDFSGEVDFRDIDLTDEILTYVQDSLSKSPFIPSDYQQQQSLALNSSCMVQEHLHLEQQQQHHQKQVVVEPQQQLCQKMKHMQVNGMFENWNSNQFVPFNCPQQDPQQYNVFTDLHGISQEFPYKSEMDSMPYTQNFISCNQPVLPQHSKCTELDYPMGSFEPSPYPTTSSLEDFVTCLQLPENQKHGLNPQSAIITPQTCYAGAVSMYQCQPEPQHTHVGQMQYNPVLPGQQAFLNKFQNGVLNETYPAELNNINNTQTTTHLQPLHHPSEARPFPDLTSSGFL

Assay [3] is described as follows: qHTS assay to identify small molecule that activate the aryl hydrocarbon receptor (AhR) signaling pathway - cell viability counter screen (AID 743086). Also: nearly all actives have a fitted effect of over 45% in size. Also: potency is read from the fitted curve at half-maximal effect. The gist of the method:
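Cytotoxicity counter screen: CellTiter-Fluor signal (30 min, 37 C) in 4000 HepG2 cells/well carrying the DRE-luciferase reporter, following 24 h compound exposure at 37 C.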

Assay [4] is described as follows: qHTS assay to identify small molecule antagonists of the peroxisome proliferator-activated receptor gamma (PPARg) signaling pathway - cell viability counter screen (AID 743194). Also: nearly all actives have a fitted effect of over 55% in size. The gist of the method: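 Viability was measured as CellTiter-Glo luminescence in GeneBLAzer PPARg UAS-bla HEK293H cells. These cells had been exposed 17 h at 37 C to compounds together with rosiglitazone at 50 nM final, with the beta-lactamase readout taken in the same wells.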

The nature of assay [5]: qHTS assay for small molecule agonists of the antioxidant response element (ARE) signaling pathway - cell viability counter screen (AID 743203; calls by dose curve; also: nearly all actives have a fitted effect of over 55% in size; also: potency is read from the fitted curve at half-maximal effect). A digest of the protocol: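 Luminescence read-out (CellTiter-Glo, 30 min at room temperature) measured cell viability in the same wells as the ARE beta-lactamase reporter. HepG2 ARE-bla cells were treated with compounds for 16 hrs at 37C/5% CO2.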

A short description of assay [6]: qHTS assay for small molecule activators of the heat shock response signaling pathway (AID 743210; active = well fitted activation curve with a large enough effect in the signal ratio in the repeat runs, with a control signal flat, not every such curve was filed as active; the % refers to the signal ratio; also: potency is read from the fitted curve at half-maximal effect;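 as to activation: HeLa cells with beta-lactamase reporter driven by heat shock elements; series mostly up to about 63 µM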). A digest of the protocol: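 Fluorescence from a cleaved B/G FRET substrate (2.5 h, room temp) reports HSE-driven beta-lactamase in HeLa cells treated 5 h at 37 C with DMSO-dissolved compounds.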
Assay [7] concerns the target Peroxisome proliferator-activated receptor gamma (Homo sapiens) (UniProt P37231). The experiment in a line: qHTS assay to identify small molecule agonists of the peroxisome proliferator-activated receptor gamma (PPARg) signaling pathway (AID 743094; active = well fitted activation curve with a large enough effect in the signal ratio in the repeat runs, not every such curve was filed as active; the % refers to the signal ratio). The gist of the method:
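HEK293H PPARg-bla cells, 5 h settle at 37C/5% CO2; compound (DMSO) 17 h, 37C; B/G FRET substrate 1 h RT; fluorescence intensity read-out. qHTS format.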

Assay [8] shares this target. Kind of assay: qHTS assay to identify small molecule antagonists of the peroxisome proliferator-activated receptor gamma (PPARg) signaling pathway (AID 743191; calls by dose curve; also: nearly all actives have a fitted effect of over 30% in size; also: potency is read from the fitted curve at half-maximal effect). The gist of the method:
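Beta-lactamase reporter under UAS control in HEK293H PPARg-bla cells; compound treatment 17 h at 37C. Read-out: fluorescence intensity after 1 h room-temperature incubation with LiveBLAzer B/G FRET substrate.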

Assay [9] can be described thus: qHTS assay for small molecule agonists of the antioxidant response element (ARE) signaling pathway (AID 743202; active = well fitted activation curve with a large enough effect in the signal ratio in the repeat runs, not every such curve was filed as active; the % refers to the signal ratio; also: potency is read from the fitted curve at half-maximal effect). A digest of the protocol:
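Beta-lactamase reporter activity, read as fluorescence intensity, reflects ARE/Nrf2 pathway induction in HepG2 cells after 16 h compound exposure at 37 C; substrate loading was 2 h at room temperature.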

The nature of assay [10]: qHTS assay for small molecule activators of the heat shock response signaling pathway - cell viability counter screen (AID 743209). Also: nearly all actives have a fitted effect of over 50% in size. A digest of the protocol:
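HSE-bla HeLa; 1500 cells/well; overnight 37 C, 5% CO2; compound 5 h 37 C; LiveBLAzer B/G substrate 2.5 h RT; CellTiter-Glo 30 min RT; luminescence.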

Sequence of Peroxisome proliferator-activated receptor gamma (Homo sapiens) (P37231 whole entry, looked up): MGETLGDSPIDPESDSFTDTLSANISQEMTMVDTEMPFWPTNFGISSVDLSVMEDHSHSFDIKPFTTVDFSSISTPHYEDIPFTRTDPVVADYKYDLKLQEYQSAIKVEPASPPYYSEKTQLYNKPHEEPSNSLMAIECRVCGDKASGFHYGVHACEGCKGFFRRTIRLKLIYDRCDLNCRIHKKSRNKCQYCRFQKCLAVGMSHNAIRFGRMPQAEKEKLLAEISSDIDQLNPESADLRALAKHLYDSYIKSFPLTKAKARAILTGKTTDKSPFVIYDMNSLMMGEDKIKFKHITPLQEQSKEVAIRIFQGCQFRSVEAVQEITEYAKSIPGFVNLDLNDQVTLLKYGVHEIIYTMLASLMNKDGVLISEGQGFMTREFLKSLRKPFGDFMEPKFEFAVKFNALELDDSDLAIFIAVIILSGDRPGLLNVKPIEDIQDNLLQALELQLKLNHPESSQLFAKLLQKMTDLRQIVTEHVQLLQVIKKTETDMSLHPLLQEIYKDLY

For the compound `CNCCCC1c2ccccc2C=Cc2ccccc21`, the Potency entry in assay [1], in [2], in assay [3], in assay [4], in [5] and in [6] was “inactive” in each case.

For the compound `COc1cc2c(N3CCN(C(=O)Nc4ccc(OC(C)C)cc4)CC3)ncnc2cc1OCCCN1CCCCC1`, the Potency entry in [1], in assay [7], in assay [8], in assay [4], in [5] and in assay [6] was “inactive” in each case. Also, in assay [3], the Potency is 23.7 µM (active).

Consider `CC(=O)[C@H]1CC[C@H]2[C@@H]3C[C@H](C)C4=CC(=O)CC[C@]4(C)[C@H]3[C@@H](O)C[C@]12C`, for which the Potency entry in assay [1], in assay [3], in assay [7], in assay [8], in assay [4] and in assay [9] was “inactive” throughout. Further, the Potency result in assay [5], in assay [10] and in assay [6] was “inactive” each time.

Turning to `CCCOCCOCCO`, the Potency entry in [1], in assay [3], in assay [7], in assay [8], in assay [9] and in [5] was “inactive” each time. In addition, the Potency entry in assay [10] and in assay [6] was “inactive” throughout.

As for `Fc1ccccc1[C@@H](F)COC1CCC(Nc2ncnc3[nH]ncc23)CC1` (stereo not given in full), the Potency result in assay [1], in [2], in [5] and in [6] was “inactive” each time. For the same compound, the Potency in [3] was 30.6 µM (active).

Turning to `Nc1nc(Cl)nc2c1ncn2[C@@H]1O[C@H](CO)[C@@H](O)[C@@H]1F`, the Potency result in assay [1], in assay [2], in assay [3], in [4], in [5] and in [10] was “inactive” each time. Moreover, the Potency entry in assay [6] was “inactive”.

As for `CCCCCCCCCCOS(=O)(=O)O`, the Potency entry in assay [1], in assay [2], in assay [3], in assay [5], in assay [10] and in assay [6] was “inactive” throughout.

Turning to `COc1ccccc1N=Nc1c(S(=O)(=O)O)cc2cc(S(=O)(=O)O)cc(NC(C)=O)c2c1O`, the figures for the Potency in assay [1] and in assay [3] were 20.4 µM (active) and 22.9 µM (active), respectively. Further, the Potency entry in assay [7], in assay [8], in assay [4], in assay [9], in assay [5] and in assay [10] was “inactive” in each case. Moreover, the Potency entry in [6] was “inactive”.

As to `O=C(O)c1ccc(CO)o1`, the Potency result in assay [1], in assay [3], in [7], in assay [8], in [4] and in assay [9] was “inactive” each time. Moreover, the Potency result in assay [5], in assay [10] and in [6] was “inactive” each time.

With `CC(C)(C)CC(C)(C)c1ccc(OCCO)cc1`, the Potency in assay [1] was 33.5 µM (active) and 30.5 µM (active). The Potency entry in [2], in assay [7], in assay [8], in assay [4] and in assay [5] was “inactive” each time.

On to `NC(=O)N(O)[C@@H]1C=C[C@H](Oc2cccc(Oc3ccc(F)cc3)c2)C1`, for which the Potency entry in assay [1], in [2], in assay [7], in assay [4], in assay [5] and in assay [10] was “inactive” in each case. Further, the Potency result in assay [6] was “inactive”. For the same compound, the Potency in [9] is 17.2 µM (active).

As to `O=S1OCCO1`, the Potency entry in assay [1], in [3], in [7], in [8], in [4] and in [9] was “inactive” in each case. Moreover, the Potency entry in assay [5] and in assay [6] was “inactive” each time.

As to `CCN(CC)CCNC(=O)c1ccc(NC(C)=O)cc1`, the Potency entry in assay [1], in assay [3], in [7], in [8], in [4] and in [9] was “inactive” in each case. In addition, the Potency entry in assay [5], in [10] and in [6] was “inactive” each time.

As for `Oc1cc(O)c(Cl)cc1Cl`, the Potency result in assay [1], in [3], in [7], in [8], in assay [4] and in [5] was “inactive” each time. For the same compound, in assay [6], the Potency is 50.2 µM (active).

Regarding `Cc1c(C(=O)NN2CCCCC2)nn(-c2ccc(Cl)cc2Cl)c1-c1ccc(Cl)cc1`, the Potency entry in assay [1] and in assay [3] was “inactive” throughout. In assay [5], the Potency is 23.7 µM (active).

Consider `CC1=CC(O)CC(C)(C)C1` (stereo not given), for which the Potency entry in [1], in assay [3], in assay [7], in assay [4], in assay [9] and in assay [5] was “inactive” throughout. Moreover, in [6], the Potency entry was “inactive”.

As for `CC(C)(C)C(=O)O`, the Potency result in assay [1], in assay [3], in assay [7], in assay [8], in assay [5] and in assay [10] was “inactive” throughout. Besides, in [6], the Potency result was “inactive”.

On to `CCCC(=O)O[C@]1(C(=O)COC(=O)CC)CC[C@H]2[C@@H]3CCC4=CC(=O)CC[C@]4(C)[C@H]3[C@@H](O)C[C@@]21C`, for which the Potency entry in assay [1], in [3], in assay [7], in assay [9], in assay [5] and in assay [10] was “inactive” in each case. Further, the Potency entry in assay [6] is “inactive”.

`COc1cc2[nH]c(=O)[nH]c(=O)c2cc1OC`: the Potency result in assay [1], in assay [3], in assay [7], in [9], in [5] and in assay [10] was “inactive” in each case. For the same compound, the Potency result in assay [6] was “inactive”.

`CC(C)=CC=O`: the Potency result in assay [1], in assay [3], in assay [7], in assay [9], in assay [5] and in [10] was “inactive” in each case. The Potency result in assay [6] is “inactive”.

`CCCCN(CCCC)C(=S)SSC(=S)N(CCCC)CCCC`: the Potency result in [1], in assay [3], in assay [4], in [5] and in assay [10] was “inactive” in each case. The Potency in assay [8] was 24.3 µM (active); in assay [6], 1.37 µM (active).

Turning to `CCCOC(=O)c1ccc(N)cc1`, the Potency result in [1], in [3], in assay [7], in assay [5], in [10] and in assay [6] was “inactive” in each case.

With `CCC(Cc1ccccc1)(C(=O)c1ccc(N2CCOCC2)cc1)N(C)C` (stereo not given), the Potency result in assay [1], in assay [7], in assay [4], in [5], in assay [10] and in assay [6] was “inactive” throughout.

`CN1CCN(c2c(F)cc3c(=O)c(C(=O)O)cn4c3c2OCN4C)CC1`: the Potency entry in [1], in assay [3], in [7], in assay [4], in [9] and in assay [5] was “inactive” in each case.

As for `CCOC(=O)C(C)Oc1ccc(Oc2nc3ccc(Cl)cc3o2)cc1` (stereo not given), the Potency result in assay [1], in [3], in assay [7], in [5], in assay [10] and in [6] was “inactive” each time.

For `COC(=O)Nc1nc2ccc(C(=O)c3cccs3)cc2[nH]1`, the Potency result in assay [1], in assay [3], in [4] and in [10] was “inactive” throughout. In assay [9], the Potency was 0.75 µM (active).

As for `C[C@@H]1C[C@H]2[C@@H]3CCC4=CC(=O)C=C[C@]4(C)[C@@]3(F)[C@@H](O)C[C@]2(C)[C@@]1(O)C(=O)CO`, the Potency entry in assay [1], in assay [3], in [4], in assay [9], in [5] and in assay [10] was “inactive” each time. In assay [6], the Potency result was “inactive”.
